Assay results published in PubChem BioAssay AID1159580 (chemical genetic matrix, 2015).
The whole screen tested about 5,500 compounds, of which about 2,000 (36%) were called active. Another 18% or so got no clear call; they are omitted. Rule as the data show it: active = normalized growth mostly below about 0.91 (no sharp cut-off); inconclusive = no clear call, values can overlap the other calls; inactive = mostly above about 0.92. Some of the results follow.

Assay: chemical genetic growth profiling, strain panel (AID 1159580);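 also: tested at 20 µM; growth read once vehicle control cultures reached saturation at 30 °C; 1 = growth at the plate median or of vehicle wells; lower values mean less growth of the strain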
Conditions: growth OD

Measured: normalized growth

NC1=NCCN1CC(=O)O
inactive: S. cerevisiae deletion strains, locus YJR043C, strain POL32, hits give low values 0.98 | S. cerevisiae deletion strains, locus YJR066W, strain TOR1, hits give low values 0.989 | S. cerevisiae deletion strains, locus YKL009W, strain mrt4, hits give low values 0.968 | S. cerevisiae deletion strains, locus YKL068W, hits give low values 0.986 | S. cerevisiae deletion strains, locus YKL085W, strain MDH1 (second series), hits give low values 0.983 | S. cerevisiae deletion strains, locus YKL085W, strain MDH1, hits give low values 0.983 | S. cerevisiae deletion strains, locus YKL160W, strain elf1, hits give low values 1.04 | S. cerevisiae deletion strains, locus YKL190W, strain CNB1, hits give low values 0.978 | S. cerevisiae deletion strains, locus YKR001C, strain vps1, hits give low values 0.989 | S. cerevisiae deletion strains, locus YKR026C, strain gcn3, hits give low values 1.03 | S. cerevisiae deletion strains, locus YKR091W, strain srl3, hits give low values 1.01 | S. cerevisiae deletion strains, locus YLL001W, strain dnm1, hits give low values 0.984 | S. cerevisiae deletion strains, locus YLL026W, hits give low values 1.01 | S. cerevisiae deletion strains, locus YLL041C, strain sdh2, hits give low values 1.01 | S. cerevisiae deletion strains, locus YLR027C, strain aat2, hits give low values 1.02 | S. cerevisiae deletion strains, locus YLR039C, strain RIC1, hits give low values 0.964 | S. cerevisiae deletion strains, locus YLR058C, strain SHM2, hits give low values 0.975 | S. cerevisiae deletion strains, locus YLR102C, strain apc9, hits give low values 0.986 | S. cerevisiae deletion strains, locus YLR113W, strain HOG1, hits give low values 0.983 | S. cerevisiae deletion strains, locus YLR221C, strain rsa3, hits give low values 0.987 | S. cerevisiae deletion strains, locus YLR258W, strain gsy2, hits give low values 0.996 | S. cerevisiae deletion strains, locus YLR262C, strain YPT6 (second series), hits give low values 1.02 | S. cerevisiae deletion strains, locus YLR262C, strain YPT6, hits give low values 0.958 | S. cerevisiae deletion strains, locus YLR268W, strain sec22, hits give low values 0.99 | S. cerevisiae deletion strains, locus YLR320W, strain mms22, hits give low values 0.957 | S. cerevisiae deletion strains, locus YLR330W, strain CHS5, hits give low values 1 | S. cerevisiae deletion strains, locus YLR342W, strain FKS1 (second series), hits give low values 1.01 | S. cerevisiae deletion strains, locus YLR342W, strain FKS1, hits give low values 1.02 | S. cerevisiae deletion strains, locus YLR357W, strain rsc2, hits give low values 1.03 | S. cerevisiae deletion strains, locus YLR370C, strain arc18, hits give low values 1.01 | S. cerevisiae deletion strains, locus YLR371W, strain rom2, hits give low values 0.996 | S. cerevisiae deletion strains, locus YLR384C, strain iki3, hits give low values 1.01 | S. cerevisiae deletion strains, locus YLR418C, strain cdc73, hits give low values 0.995 | S. cerevisiae deletion strains, locus YML016C, strain PPZ1, hits give low values 0.986 | S. cerevisiae deletion strains, locus YML032C, strain rad52, hits give low values 0.994 | S. cerevisiae deletion strains, locus YML120C, strain ndi1, hits give low values 0.998 | S. cerevisiae deletion strains, locus YML124C, strain tub3, hits give low values 0.995 | S. cerevisiae deletion strains, locus YMR058W, strain fet3, hits give low values 1.02 | S. cerevisiae deletion strains, locus YMR078C, strain ctf18, hits give low values 0.994 | S. cerevisiae deletion strains, locus YMR125W, strain sto1, hits give low values 1.02 | S. cerevisiae deletion strains, locus YMR129W, hits give low values 1 | S. cerevisiae deletion strains, locus YMR205C, strain PFK2, hits give low values 1.02 | S. cerevisiae deletion strains, locus YMR223W, strain ubp8, hits give low values 0.992 | S. cerevisiae deletion strains, locus YMR231W, strain pep5, hits give low values 1.02 | S. cerevisiae deletion strains, locus YMR307W, strain GAS1, hits give low values 1.05 | S. cerevisiae deletion strains, locus YNL067W, strain RPL9B, hits give low values 0.966 | S. cerevisiae deletion strains, locus YNL071W, strain lat1, hits give low values 0.983 | S. cerevisiae deletion strains, locus YNL153C, strain GIM3, hits give low values 0.989 | S. cerevisiae deletion strains, locus YNL183C, strain NPR1, hits give low values 0.919 | S. cerevisiae deletion strains, locus YNL209W, strain ssb2, hits give low values 1.03 | S. cerevisiae deletion strains, locus YNL233W, strain BNI4, hits give low values 0.974 | S. cerevisiae deletion strains, locus YNL248C, strain rpa49, hits give low values 1.03 | S. cerevisiae deletion strains, locus YNL250W, strain rad50, hits give low values 0.973 | S. cerevisiae deletion strains, locus YNL271C, strain bni1, hits give low values 0.998 | S. cerevisiae deletion strains, locus YNL298W, strain CLA4, hits give low values 0.996 | S. cerevisiae deletion strains, locus YNL307C, strain MCK1, hits give low values 0.993 | S. cerevisiae deletion strains, locus YNL322C, strain KRE1 (second series), hits give low values 1.02 | S. cerevisiae deletion strains, locus YNR049C, strain mso1, hits give low values 1.01 | S. cerevisiae deletion strains, locus YNR052C, strain pop2, hits give low values 0.998 | S. cerevisiae deletion strains, locus YOL006C, strain TOP1, hits give low values 0.944 | S. cerevisiae deletion strains, locus YOL012C, strain htz1 0.788 | S. cerevisiae deletion strains, locus YOL147C, strain pex11, hits give low values 0.995 | S. cerevisiae deletion strains, locus YOR001W, strain rrp6, hits give low values 0.966 | S. cerevisiae deletion strains, locus YOR061W, strain CKA2, hits give low values 0.958 | S. cerevisiae deletion strains, locus YOR069W, strain VPS5, hits give low values 0.995 | S. cerevisiae deletion strains, locus YOR070C, strain gyp1, hits give low values 1.02 | S. cerevisiae deletion strains, locus YOR080W, strain dia2, hits give low values 1.03 | S. cerevisiae deletion strains, locus YOR083W, strain WHI5, hits give low values 0.959 | S. cerevisiae deletion strains, locus YOR106W, strain vam3, hits give low values 1.03 | S. cerevisiae deletion strains, locus YOR136W, strain idh2, hits give low values 0.986 | S. cerevisiae deletion strains, locus YOR144C, strain elg1, hits give low values 0.992 | S. cerevisiae deletion strains, locus YOR184W, strain ser1, hits give low values 1.01 | S. cerevisiae deletion strains, locus YOR231W, strain MKK1, hits give low values 0.966 | S. cerevisiae deletion strains, locus YOR265W, strain rbl2, hits give low values 0.994 | S. cerevisiae deletion strains, locus YOR270C, strain vph1, hits give low values 0.924 | S. cerevisiae deletion strains, locus YOR290C, strain snf2, hits give low values 1.01 | S. cerevisiae deletion strains, locus YOR316C, strain cot1, hits give low values 0.989 | S. cerevisiae deletion strains, locus YPL051W, strain arl3, hits give low values 0.997 | S. cerevisiae deletion strains, locus YPL055C, strain LGE1, hits give low values 0.918 | S. cerevisiae deletion strains, locus YPL078C, strain atp4, hits give low values 1.03 | S. cerevisiae deletion strains, locus YPL106C, strain sse1, hits give low values 1.01 | S. cerevisiae deletion strains, locus YPL240C, strain hsp82, hits give low values 1.01 | S. cerevisiae deletion strains, locus YPL256C, strain CLN2, hits give low values 0.953 | S. cerevisiae deletion strains, locus YPR119W, strain clb2, hits give low values 0.983 | S. cerevisiae deletion strains, locus YPR141C, strain kar3, hits give low values 0.988 | S. cerevisiae deletion strains, locus YPR163C, strain tif3, hits give low values 0.986 | S. cerevisiae deletion strains, locus YPR167C, strain met16, hits give low values 0.993 | S. cerevisiae deletion strains, strain wtn01, hits give low values 0.995 | S. cerevisiae strains, strain wild type, hits give low values 0.982
